NSD2 HMT inh – NSD2 (human) methyltransferase inhibition; NSD2 peptide methylation, AlphaScreen, 120 min; inhibition, % at 12.5 µM; actives 0.54% (n = 310,000); in the data active = inhibition above about 50%
MLL AF4-AF9 inh – blocks AF4 peptide binding to human AF9. AlphaScreen, biotin-AF4 peptide binding to FLAG-AF9. inhibition, % at 10 µM. actives 0.47% (n = 350,000). AID 651704;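 active = every replicate reaching a set inhibition limit, whatever the replicate mean, cut at about 25% in these data; inconclusive = mean inhibition reaches that limit but some replicates miss it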;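 also: 0% = plate neutral control median and 100% = total signal loss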
Target sequence (P42568 whole entry, looked up): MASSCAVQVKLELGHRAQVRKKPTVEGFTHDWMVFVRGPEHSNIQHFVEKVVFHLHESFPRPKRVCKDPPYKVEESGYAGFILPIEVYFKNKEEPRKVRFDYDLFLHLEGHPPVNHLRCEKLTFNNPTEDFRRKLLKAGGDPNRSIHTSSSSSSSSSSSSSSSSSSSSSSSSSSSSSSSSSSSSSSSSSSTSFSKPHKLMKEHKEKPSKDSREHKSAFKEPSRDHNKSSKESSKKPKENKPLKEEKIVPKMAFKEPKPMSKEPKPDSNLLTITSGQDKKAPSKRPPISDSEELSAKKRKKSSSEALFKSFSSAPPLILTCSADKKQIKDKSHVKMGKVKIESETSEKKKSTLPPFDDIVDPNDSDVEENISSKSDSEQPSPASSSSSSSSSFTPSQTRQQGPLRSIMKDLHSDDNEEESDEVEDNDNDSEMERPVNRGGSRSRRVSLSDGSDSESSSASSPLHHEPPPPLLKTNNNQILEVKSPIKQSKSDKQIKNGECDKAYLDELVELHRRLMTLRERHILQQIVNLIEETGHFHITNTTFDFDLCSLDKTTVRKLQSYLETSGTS
PGC1a acetyl inh – PGC1a acetylation modulation, inhibitor mode; AID 651687; inhibition, % at 15.6 µM; U2OS PGC1a acetylation, AlphaScreen anti-acetyl-lysine; with virally co-expressed GCN5 acetyltransferase; actives 0.17% (n = 350,000);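 active = every replicate shows inhibition of at least 40%; inconclusive = mean inhibition at least 40% but some replicate below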;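 also: 0% = neutral control wells and 100% = positive control wells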
HIV Env fusion – HIV envelope-mediated fusion inhibition. HeLa-JRFL Env/CEM21 cell fusion, luciferase. inhibition, % at 12.3 µM. actives 1.1% (n = 360,000). AID 651610;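 active = mean replicate inhibition score of at least 50 and every replicate individually at or above 50; inconclusive = only one of the two criteria met; inactive = mean below 50 and not all replicates reaching 50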;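 also: 0% = plate neutral controls and 100% = maraviroc near 300 nM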
GSIS activator – GLuc luminescence reporter in INS-1E cells, primary screen for activators of glucose-dependent secretion of insulin; INS-1E GLuc reporter insulin secretion, 2-3 h; activation, % at 16.6 µM; actives 0.61% (n = 370,000); AID 743287;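 active = lowest replicate activation of at least 40%, so every replicate reaches that level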;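 also: 0% = median of neutral control wells and 100% = median of IBMX positive control wells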
* hit, by the source's call; ? = inconclusive; nt = no result shown; ! = not confirmed by another sample; [ ] = dose if it differs, or a comment. In the library only some 2.1% were active in any assay of this set; here they are far more common.

SMILES	NSD2 HMT inh	MLL AF4-AF9 inh	PGC1a acetyl inh	HIV Env fusion	GSIS activator
CCN(CC)C(CNC(=O)c1cc(=O)[nH]c2ccccc12)c1ccccc1Cl (centres undefined)	2.9	1.1	5.7	19.9	nt
COc1ccc(C2CC(c3cccc([N+](=O)[O-])c3)=NN2/C(C)=C/C(C)=O)cc1 (centres undefined)	1.2	-3.7	-0.4	-10.7	nt
CCn1c(=O)n(CC)c2cc([N+](=O)[O-])ccc21	1.0	nt	11.4	-5.1	nt
C/C(=N\NC(=O)C1CC1)c1cccs1	-1.6	nt	7.4	-88.7	26.7
CC1(C)CC2CC(C)(CN2S(=O)(=O)c2ccc(C(=O)Nc3ccc(S(=O)(=O)N4CCOCC4)cc3)cc2)C1 (centres undefined)	-1.0	-0.5	nt	20.7	8.4
Cc1nc2ncnn2c(N2CCN(c3cccc(C(F)(F)F)c3)CC2)c1C	2.2	nt	nt	60.1*	nt
CCCNC(=O)N1[C@@H](C#N)[C@H](c2ccc(-c3cccnc3)cc2)[C@@H]1CO	nt	-2.2	3.2	13.4[16.7 µM]	-9.1
N#Cc1c(N)n(C2OC(CO)C(O)C2O)c2ncnc(N)c12 (centres undefined)	nt	3.2	nt	84.1*	nt
Cc1ccc2nc(SCC(=O)NCc3ccco3)c(C#N)cc2c1	-2.5	nt	nt	-32.2	nt
NC(=O)CSc1nnc(Cn2cnc3ccccc32)o1	0.4	0.0	-6.1	-16.1	3.6
COc1ccc(-c2cnn3c(N)c(S(=O)(=O)c4ccccc4)cnc23)cc1	-1.6	nt	-8.7	14.7	nt
Cc1nnc(SCC(=O)N2N=C(c3ccc(Cl)cc3)CC2c2ccco2)[nH]c1=O (centres undefined)	13.0	-0.3	nt	4.9	-2.2
C=CCN=C1NC(c2ccc(Cl)cc2)C(C(=O)OC)=C(C)N1C (centres undefined)	nt	-1.8	nt	55.1*	7.2
O=C(NCc1cccnc1)C(=O)N/N=C/c1ccc([N+](=O)[O-])cc1	-1.4	-1.5	nt	15.7	7.3
CCN(CC)CCNCc1ccc(Br)cc1OCC(=O)NCc1ccccc1	13.9	0.2	0.7	9.7	62.3*
Cc1ccc(-n2c(O)c(C=NC3CCS(=O)(=O)C3)c3ccccc3c2=O)c(C)c1 (centres undefined)	2.5	2.7	56.9*	11.8	nt
COc1ccc(NC(=O)CSc2nc3nc(C)cc(C)c3c(=O)[nH]2)cc1	-0.1	-0.2	5.5	3.3	2.8
C[C@H]1CN([C@@H](C)CO)S(=O)(=O)c2ccc(Br)cc2O[C@H]1CN(C)S(=O)(=O)c1ccc(F)cc1	nt	2.3	-28.3	63.3*[16.7 µM]	-29.7
CC(C)NC(=O)Nc1ccc2c(c1)C(=O)N([C@@H](C)CO)C[C@@H](C)[C@@H](CN(C)Cc1ccc(C(F)(F)F)cc1)OCCCC[C@@H](C)O2	nt	1.2	-1.4	70.3*[16.7 µM]	-16.6
O=C(C[C@H]1C[C@H]2c3cc(NC(=O)NC4CCCC4)ccc3O[C@H]2[C@@H](CO)O1)NC1CCCCC1	nt	-0.2	30.2	83.7*[16.7 µM]	5.8
C[C@H](CO)N1C[C@H](C)[C@@H](CN(C)Cc2ccc(C(=O)O)cc2)Oc2ccc(N(C)C)cc2CC1=O	nt	1.8	8.0	3.0[16.7 µM]	20.7
COc1cccc(C(=O)c2ncc(C(F)(F)F)cc2Cl)c1	30.0	-0.1	nt	-22.7	-12.9
COc1cc(CN2C[C@@H]3N[C@H](C2)C3c2ccc(-c3cccc(OC)c3)cc2)cc(OC)c1 (some centres undefined)	nt	26.0*!	-69.1	nt	-13.2
COc1ccc(-n2c(SCC#N)nnc2-c2cccnc2)cc1	-0.5	nt	?	-10.4	nt
Clc1ccccc1/C=N/N1CCN(Cc2ccccc2)CC1	8.5	34.2*	0.4	-11.7	-17.4
SMILES	NSD2 HMT inh	MLL AF4-AF9 inh	PGC1a acetyl inh	HIV Env fusion	GSIS activator
COc1ccc(C(=O)OCC(=O)c2c(N)n(C)c(=O)n(C)c2=O)c(OC)c1OC	-1.4	2.2	6.8	3.4	45.2*
Cc1ccc(S(=O)(=O)N2C[C@H]3[C@H]4C(=O)N(Cc5ccccc5)C(=O)[C@H]4CC(=O)[C@H]3[C@@H]2c2ccccc2Cl)cc1	nt	1.8	-12.3	60.0*	-6.4
O=c1[nH]nc(Sc2ncnc3sccc23)n1CCc1ccccc1	0.0	nt	nt	64.3*	nt
O=C(NC(=S)NC1CCN(Cc2ccccc2)CC1)c1ccc(F)cc1	-0.1	4.3	1.0	26.0	-14.8
OC[C@H]1[C@H](c2ccc(C#CC3CCCC3)cc2)[C@@H]2CN(CCC(F)(F)F)CCCCN12	nt	22.4	-64.8	nt	24.4
O=C(Nc1cc(C(F)(F)F)ccc1F)C1Cc2c(-c3ccccc3Oc3ccccc3)ccnc2O1 (centres undefined)	-3.6	0.6	nt	78.8*	nt
CC(C)Oc1ccc(CN2CCC2(C)C(=O)Nc2ccc3c(c2)OCO3)cc1 (centres undefined)	6.6	-2.2	-5.8	-7.0	-10.9
COc1nc(N2CCOCC2)nc(-n2cccc2)n1	2.0	nt	nt	7.7	57.1*

Assay outcomes as filed in PubChem.
